# A number with no mark means an inactive call. This is one part of the list. Active and inactive are the calls of the source.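 Rule for the calls, unless noted: active = inhibition above the primary screen's cutoff, its mean inhibition plus 3 SD (cut at about 35% in these data); inactive = the rest.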
# Key:
# [1] = biological target: Protein phosphatase methylesterase 1 (Homo sapiens) (UniProt Q9Y570); assay: human PME-1 methylesterase inhibition confirmation – biochemical, fluorescence polarization, FP-Rh probe, triplicate (AID 2171;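 active = inhibition above the hit cutoff set in the earlier primary screen, cut at about 27% in these data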;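 note: 0% = enzyme with DMSO and 100% = wells lacking PME-1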); conditions: recombinant PME-1, FP-Rh probe fluorescence polarization; at 5.9 µM; active compounds read high
# Sequence of Protein phosphatase methylesterase 1 (Homo sapiens) (Q9Y570 whole entry, looked up, the tested form may be a part): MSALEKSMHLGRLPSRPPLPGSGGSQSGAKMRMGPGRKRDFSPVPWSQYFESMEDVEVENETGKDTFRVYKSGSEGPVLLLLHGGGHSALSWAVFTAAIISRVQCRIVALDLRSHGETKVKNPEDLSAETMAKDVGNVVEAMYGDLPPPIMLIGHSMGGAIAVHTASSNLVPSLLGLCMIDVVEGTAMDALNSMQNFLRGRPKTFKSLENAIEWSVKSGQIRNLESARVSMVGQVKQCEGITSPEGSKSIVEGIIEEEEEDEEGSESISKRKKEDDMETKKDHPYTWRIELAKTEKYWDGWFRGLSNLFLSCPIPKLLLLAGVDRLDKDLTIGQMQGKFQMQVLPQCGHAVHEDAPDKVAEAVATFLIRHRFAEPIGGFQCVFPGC
# [2] = biological target: Nuclear receptor coactivator 1 (Homo sapiens) (UniProt Q15788); assay: NCOA1 GAL4-fusion reporter inhibition – cell-based, luminescence, quadruplicate, confirmation (AID 588820;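 active = mean inhibition above 46.68%, the untreated control wells mean plus 3 SD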;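 note: 0% = DMSO wells and 100% = gossypol 36 µM treated wells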); conditions: HEK293 GAL4-SRC1 luciferase reporter, at 3.6 µM, active compounds read high
# [3] = repression of VP16-driven luciferase reporter – cell-based, luminescence, high throughput, counter-screen for SRC1 inhibitor project (AID 588824; in the data active = inhibition above about 25%); conditions: cell-based VP16 transactivation luciferase luminescence; at 3.6 µM; active compounds read high
# [4] = system: transactivating tegument protein VP16 (Human herpesvirus 1); assay: compounds suppressing VP16-driven luciferase signal – cell-based, luminescence, single concentration, counter-screen for SRC2 inhibitor project (AID 652007; in the data active = inhibition above about 36%); conditions: cell-based VP16 transactivation luciferase reporter, at 8.9 µM, active compounds read high
# [5] = biological target: Nuclear receptor coactivator 2 (Homo sapiens) (UniProt Q15596); assay: inhibition of GAL4-SRC2 driven luciferase expression – cell-based, luminescence, HEK293, triplicate, confirmation (AID 652008;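 active = mean inhibition above 46.5%, the solvent-only control mean plus 3 SD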;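 note: 0% = DMSO-treated cells and 100% = Gossypol at 36 µM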); conditions: HEK293 GAL4-SRC2 luciferase reporter, at 8.9 µM, active compounds read high
# Sequence of Nuclear receptor coactivator 2 (Homo sapiens) (Q15596 whole entry, looked up, the tested form may be a part): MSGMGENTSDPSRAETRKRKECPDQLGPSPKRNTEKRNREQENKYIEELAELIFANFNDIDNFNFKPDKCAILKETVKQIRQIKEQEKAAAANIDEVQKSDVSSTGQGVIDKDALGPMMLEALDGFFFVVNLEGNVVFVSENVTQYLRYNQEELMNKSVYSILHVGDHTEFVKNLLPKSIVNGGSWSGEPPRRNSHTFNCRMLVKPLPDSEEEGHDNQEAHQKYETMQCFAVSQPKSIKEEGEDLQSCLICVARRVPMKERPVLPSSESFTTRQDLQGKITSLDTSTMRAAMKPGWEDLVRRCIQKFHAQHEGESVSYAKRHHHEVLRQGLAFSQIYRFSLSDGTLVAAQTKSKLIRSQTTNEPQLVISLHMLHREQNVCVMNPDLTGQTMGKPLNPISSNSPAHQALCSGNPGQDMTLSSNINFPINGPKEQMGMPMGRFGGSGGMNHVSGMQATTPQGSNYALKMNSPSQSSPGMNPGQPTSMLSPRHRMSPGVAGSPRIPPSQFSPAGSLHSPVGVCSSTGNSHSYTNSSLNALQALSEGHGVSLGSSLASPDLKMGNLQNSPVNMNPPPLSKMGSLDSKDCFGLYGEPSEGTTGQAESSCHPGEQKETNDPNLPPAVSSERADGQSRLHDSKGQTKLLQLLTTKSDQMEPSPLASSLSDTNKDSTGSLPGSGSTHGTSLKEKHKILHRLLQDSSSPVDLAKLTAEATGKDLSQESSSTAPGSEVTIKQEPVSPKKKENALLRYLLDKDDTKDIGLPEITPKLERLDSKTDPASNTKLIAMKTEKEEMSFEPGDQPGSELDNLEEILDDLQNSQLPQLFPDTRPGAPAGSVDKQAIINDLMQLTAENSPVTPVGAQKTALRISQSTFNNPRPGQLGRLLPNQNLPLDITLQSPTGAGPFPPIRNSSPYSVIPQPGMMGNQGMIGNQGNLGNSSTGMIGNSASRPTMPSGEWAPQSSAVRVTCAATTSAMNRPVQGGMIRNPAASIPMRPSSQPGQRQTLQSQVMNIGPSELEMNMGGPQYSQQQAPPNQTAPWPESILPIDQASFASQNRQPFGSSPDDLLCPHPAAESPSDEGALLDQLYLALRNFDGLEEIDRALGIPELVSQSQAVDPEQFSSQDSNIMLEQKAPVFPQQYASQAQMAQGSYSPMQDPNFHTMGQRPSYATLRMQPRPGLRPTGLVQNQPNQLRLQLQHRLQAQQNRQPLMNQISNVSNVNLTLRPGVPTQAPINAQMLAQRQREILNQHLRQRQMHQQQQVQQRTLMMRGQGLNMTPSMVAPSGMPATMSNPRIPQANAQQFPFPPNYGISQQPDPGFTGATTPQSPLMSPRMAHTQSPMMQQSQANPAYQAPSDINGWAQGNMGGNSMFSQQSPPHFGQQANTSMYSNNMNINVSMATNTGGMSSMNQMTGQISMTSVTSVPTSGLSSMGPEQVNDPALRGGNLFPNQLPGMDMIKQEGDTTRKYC
# [6] = StAR promoter reporter inhibitors, counter-screen for LRH-1 inverse agonist project, cell-based, luminescence, high throughput (AID 651611; in the data active = inhibition above about 28%); conditions: StAR promoter luciferase reporter counterscreen, at 3.6 µM, active compounds read high
# [7] = biological target: Nuclear receptor subfamily 5 group A member 2 (Homo sapiens) (UniProt O00482); assay: NR5A2 activity suppression in reporter cells – cell-based, luminescence, confirmation (AID 651613; in the data active = inhibition above about 42%;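 note: HEK293T cells co-transfected with LRH-1 and StAR promoter luciferase reporter; 0% = vehicle wells and 100% = parental cells lacking receptor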); conditions: cell-based LRH-1 luciferase reporter, inverse agonism; at 3.6 µM; active compounds read high
# Sequence of Nuclear receptor subfamily 5 group A member 2 (Homo sapiens) (O00482 whole entry, looked up): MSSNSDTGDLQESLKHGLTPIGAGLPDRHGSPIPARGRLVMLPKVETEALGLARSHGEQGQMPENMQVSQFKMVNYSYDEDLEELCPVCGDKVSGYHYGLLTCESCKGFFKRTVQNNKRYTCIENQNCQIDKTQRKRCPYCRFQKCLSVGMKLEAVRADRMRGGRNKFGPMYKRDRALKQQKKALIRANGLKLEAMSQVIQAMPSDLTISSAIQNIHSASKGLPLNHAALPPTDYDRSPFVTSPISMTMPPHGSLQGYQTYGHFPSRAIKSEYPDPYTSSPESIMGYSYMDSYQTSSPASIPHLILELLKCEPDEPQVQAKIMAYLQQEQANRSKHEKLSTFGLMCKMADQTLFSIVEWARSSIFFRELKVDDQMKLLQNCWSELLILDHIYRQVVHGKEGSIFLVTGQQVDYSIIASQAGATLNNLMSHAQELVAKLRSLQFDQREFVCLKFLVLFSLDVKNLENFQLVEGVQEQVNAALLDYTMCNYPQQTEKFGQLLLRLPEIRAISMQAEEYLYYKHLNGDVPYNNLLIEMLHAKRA
# [8] = biological target: Steroidogenic factor 1 (Homo sapiens) (UniProt Q13285); assay: inverse agonism at SF1 nuclear receptor – cell-based, luminescence, high throughput, counter-screen for LRH-1 inverse agonist project (AID 651614; in the data active = inhibition above about 44%;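 note: cells cotransfected with StAR promoter reporter and SF1 expression vector; 0% = vehicle on cells with receptor and 100% = vehicle on cells lacking receptor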); conditions: cell-based SF1 luciferase reporter, at 3.6 µM, active compounds read high
# Sequence of Steroidogenic factor 1 (Homo sapiens) (Q13285 whole entry, looked up, the tested form may be a part): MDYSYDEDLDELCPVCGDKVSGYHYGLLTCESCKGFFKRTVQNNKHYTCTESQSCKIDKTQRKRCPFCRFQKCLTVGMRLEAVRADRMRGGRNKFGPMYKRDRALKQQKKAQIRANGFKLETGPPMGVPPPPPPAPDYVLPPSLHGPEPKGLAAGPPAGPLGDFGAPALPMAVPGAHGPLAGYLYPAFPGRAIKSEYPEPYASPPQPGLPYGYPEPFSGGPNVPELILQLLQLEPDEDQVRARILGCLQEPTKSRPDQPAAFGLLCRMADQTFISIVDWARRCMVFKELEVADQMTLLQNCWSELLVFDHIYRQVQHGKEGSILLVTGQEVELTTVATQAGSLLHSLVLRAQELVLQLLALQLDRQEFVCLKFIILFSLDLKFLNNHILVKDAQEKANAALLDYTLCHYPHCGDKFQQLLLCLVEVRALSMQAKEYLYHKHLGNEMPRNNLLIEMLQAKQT
# [9] = compounds suppressing VP16-driven luciferase signal – cell-based, luminescence, high throughput, counter-screen for LRH-1 inverse agonist project (AID 651615; in the data active = inhibition above about 33%); conditions: Gal4-VP16 luciferase reporter cells, at 3.6 µM, active compounds read high
# [10] = biological target: Nuclear receptor coactivator 3 (Homo sapiens) (UniProt Q9Y6Q9); assay: NCOA3 GAL4-fusion reporter inhibition – cell-based, luminescence, quadruplicate, confirmation (AID 588792;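 active = mean inhibition over 43.08%, the solvent-only control mean plus 3 SD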;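 note: 0% = DMSO treated cells and 100% = gossypol at 36 µM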); conditions: HEK293 GAL4-SRC3 luciferase reporter, at 3.6 µM, active compounds read high
# [11] = system: transactivating tegument protein VP16 (Human herpesvirus 1), Gal4-VP16 luciferase reporter; assay: repression of VP16-driven luciferase reporter – cell-based, luminescence, high throughput, counter-screen for SRC3 inhibitor project (AID 588794; in the data active = inhibition above about 30%); conditions: mammalian cells, at 3.6 µM, active compounds read high
# [12] = biological target: Glutathione S-transferase omega-1 (Homo sapiens) (UniProt P78417); assay: recombinant GSTO1 blockers, retest – biochemical, fluorescence polarization, triplicate, counter-screen for RBBP9 inhibitor project, confirmation (AID 2176); conditions: recombinant GSTO1, probe fluorescence polarization; at 5.96 µM; active compounds read high;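 note: loss of polarization as inhibitors block binding of rhodamine sulfonate ester activity probe; 0% = GSTO1 with DMSO and 100% = wells lacking GSTO1 enzyme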
# Sequence of Glutathione S-transferase omega-1 (Homo sapiens) (P78417 whole entry, looked up): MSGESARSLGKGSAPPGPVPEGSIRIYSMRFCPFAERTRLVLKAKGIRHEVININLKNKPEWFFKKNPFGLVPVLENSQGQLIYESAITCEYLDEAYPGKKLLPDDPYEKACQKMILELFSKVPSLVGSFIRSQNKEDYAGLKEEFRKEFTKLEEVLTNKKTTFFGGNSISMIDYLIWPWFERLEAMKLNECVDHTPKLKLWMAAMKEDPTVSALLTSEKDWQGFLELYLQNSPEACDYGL
# [13] = biological target: Protein-arginine deiminase type-4 (Homo sapiens) (UniProt Q9UM07); assay: protein arginine deiminase 4 blockade, retest – biochemical, fluorescence polarization, confirmation (AID 488796;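 active = mean inhibition across replicates above the hit cutoff set by the earlier primary screen, cut at about 15% in these data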;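 note: inhibitors block active-site labeling by the probe so polarization falls; 0% = PAD4 with probe and DMSO and 100% = probe without PAD4 enzyme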); conditions: recombinant PAD4, RCA probe fluorescence polarization; at 6.36 µM; active compounds read high
# Sequence of Protein-arginine deiminase type-4 (Homo sapiens) (Q9UM07 whole entry, looked up): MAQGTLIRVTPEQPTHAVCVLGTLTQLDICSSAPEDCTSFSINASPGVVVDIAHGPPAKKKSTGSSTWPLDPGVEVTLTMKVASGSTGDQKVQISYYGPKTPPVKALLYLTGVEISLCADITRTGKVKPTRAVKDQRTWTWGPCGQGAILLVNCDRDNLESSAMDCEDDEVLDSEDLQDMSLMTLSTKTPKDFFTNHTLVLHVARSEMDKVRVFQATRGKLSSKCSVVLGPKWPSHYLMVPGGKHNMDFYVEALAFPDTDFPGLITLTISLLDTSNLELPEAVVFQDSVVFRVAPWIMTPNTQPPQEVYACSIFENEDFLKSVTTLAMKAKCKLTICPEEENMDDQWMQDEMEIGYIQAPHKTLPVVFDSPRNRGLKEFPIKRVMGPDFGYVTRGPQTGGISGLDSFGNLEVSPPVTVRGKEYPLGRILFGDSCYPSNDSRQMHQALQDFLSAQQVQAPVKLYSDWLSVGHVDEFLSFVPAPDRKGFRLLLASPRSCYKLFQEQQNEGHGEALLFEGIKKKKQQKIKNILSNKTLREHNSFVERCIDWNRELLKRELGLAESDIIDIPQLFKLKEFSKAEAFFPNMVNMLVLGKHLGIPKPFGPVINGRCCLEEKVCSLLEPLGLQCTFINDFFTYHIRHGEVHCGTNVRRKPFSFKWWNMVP
# [14] = reduced OD of T4-infected AddAB+ E. coli – absorbance, E. coli V3065, T4 phage, triplicate, AddAB inhibitor project, confirmation (AID 488942;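 active = mean inhibition above a set limit taken from the earlier primary screen, cut at about 13% in these data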;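 note: higher means less bacterial growth since AddAB block lets phage replicate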); conditions: E. coli V3065 expressing H. pylori AddAB, at 11.9 µM, active compounds read high, T4 phage with gene 2 nonsense mutations
# [15] = reduced OD of phage-infected RecBCD+ V66 E. coli – absorbance, mutant T4 phage, counter-screen for AddAB inhibitor project (AID 488955;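 active = mean inhibition above the mean of solvent-only control wells plus 3 SD, cut at about 4% in these data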;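 note: optical density read after an 18 h incubation at 37 °C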); conditions: OD growth, at 11.9 µM, active compounds read high
# [16] = bacterial growth inhibitors – absorbance, counter-screen for AddAB inhibitor project, confirmation (AID 488956; in the data active = inhibition above about 25%); conditions: bacterial viability, absorbance (AddAB counterscreen); at 11.9 µM; active compounds read high
# [17] = biological target: Insulin-degrading enzyme (Homo sapiens) (UniProt P14735); assay: cellular IDE Abeta-cleavage inhibition – fluorescence polarization, HEK cells, FAbetaB substrate, confirmation (AID 435028;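 active = mean inhibition across triplicate wells above the cutoff set by the earlier primary insulin-degrading enzyme screen, cut at about 16% in these data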;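 note: 0% = DMSO wells and 100% = 60 µM reference IDE inhibitor Ii1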); conditions: at 5.59 µM, active compounds read high
# Sequence of Insulin-degrading enzyme (Homo sapiens) (P14735 whole entry, looked up): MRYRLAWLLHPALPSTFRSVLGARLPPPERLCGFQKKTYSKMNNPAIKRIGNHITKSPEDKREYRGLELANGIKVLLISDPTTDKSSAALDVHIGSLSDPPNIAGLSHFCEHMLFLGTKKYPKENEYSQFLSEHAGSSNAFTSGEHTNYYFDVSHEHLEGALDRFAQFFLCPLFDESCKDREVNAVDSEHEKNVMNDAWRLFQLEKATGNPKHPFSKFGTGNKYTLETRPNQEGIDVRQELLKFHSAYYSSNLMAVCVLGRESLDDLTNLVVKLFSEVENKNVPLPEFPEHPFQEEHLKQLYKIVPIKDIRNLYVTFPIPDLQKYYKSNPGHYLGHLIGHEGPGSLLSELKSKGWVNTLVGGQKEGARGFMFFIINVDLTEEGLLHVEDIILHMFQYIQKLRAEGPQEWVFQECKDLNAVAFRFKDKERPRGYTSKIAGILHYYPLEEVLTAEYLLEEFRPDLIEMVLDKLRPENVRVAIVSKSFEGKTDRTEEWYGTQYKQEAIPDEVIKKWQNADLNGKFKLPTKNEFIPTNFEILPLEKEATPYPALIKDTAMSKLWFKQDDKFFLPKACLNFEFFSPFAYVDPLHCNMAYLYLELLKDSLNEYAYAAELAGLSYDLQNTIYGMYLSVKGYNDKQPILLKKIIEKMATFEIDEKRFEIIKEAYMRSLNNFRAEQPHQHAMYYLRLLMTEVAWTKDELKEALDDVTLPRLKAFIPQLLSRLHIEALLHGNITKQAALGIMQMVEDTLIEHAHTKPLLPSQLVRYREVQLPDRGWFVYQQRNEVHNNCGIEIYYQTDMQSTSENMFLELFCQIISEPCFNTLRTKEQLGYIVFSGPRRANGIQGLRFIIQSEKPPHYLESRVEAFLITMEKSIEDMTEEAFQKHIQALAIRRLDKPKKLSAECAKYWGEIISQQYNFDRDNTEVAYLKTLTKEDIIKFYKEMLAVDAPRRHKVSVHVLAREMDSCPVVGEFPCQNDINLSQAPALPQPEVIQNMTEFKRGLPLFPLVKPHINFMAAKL
# [18] = HEK cell viability loss – luminescence, cytotoxicity control for IDE inhibitor project (AID 449730; in the data active = inhibition above about 22%;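 note: 0% = vehicle wells and 100% = reference cytotoxic drug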); conditions: HEK293 cytotoxicity, ATP luminescence; at 5.59 µM; active compounds read high
# [19] = biological target: (Lyso)-N-acylphosphatidylethanolamine lipase (Mus musculus) (UniProt Q8VD66); assay: mouse ABHD4 hydrolase blockers, triplicate – biochemical, fluorescence polarization, confirmation (AID 720658;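 active = mean inhibition across replicates above the hit cutoff set in the primary screen, cut at about 30% in these data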;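 note: 0% = wild-type ABHD4 with DMSO and 100% = catalytically dead S159A mutant with DMSO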); conditions: purified mABHD4, FP-Rh probe fluorescence polarization; at 8.92 µM; active compounds read high
# [20] = biological target: Platelet-activating factor acetylhydrolase IB subunit alpha1 (Homo sapiens) (UniProt Q15102); assay: inhibition of PAF acetylhydrolase 1B subunit 3 – biochemical, fluorescence polarization, human, confirmation (AID 493032;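 active = average inhibition over triplicate runs above the hit cutoff set in the earlier primary screen, cut at about 25% in these data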;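 note: 0% = enzyme with DMSO and 100% = wells lacking PAFAH1B3 protein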); conditions: recombinant PAFAH1B3, FP-Rh activity-based probe, at 3.39 µM, active compounds read high
# Sequence of Platelet-activating factor acetylhydrolase IB subunit alpha1 (Homo sapiens) (Q15102 whole entry, looked up): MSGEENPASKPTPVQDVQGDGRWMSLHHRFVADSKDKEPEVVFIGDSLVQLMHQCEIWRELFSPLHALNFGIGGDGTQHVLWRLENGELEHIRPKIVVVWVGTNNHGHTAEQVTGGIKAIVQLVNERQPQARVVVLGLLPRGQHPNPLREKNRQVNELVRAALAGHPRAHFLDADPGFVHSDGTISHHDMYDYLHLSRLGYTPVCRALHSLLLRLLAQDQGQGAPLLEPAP
smiles,measurement,setting,value
COc1cccc(/C=N/NC(=O)c2cc3c(OC)ccc(OC)c3[nH]2)c1O,inhibition,[1],32.6% (active)
same,inhibition,[2],28.5%
same,inhibition,[3],29.7% (active)
same,inhibition,[4],-23.7%
same,inhibition,[5],28.4%
CC(=O)C1C(=O)c2c(cccc2[N+](=O)[O-])C1=Nc1ccc(S(N)(=O)=O)cc1 (centres undefined),inhibition,[1],30.2% (active)
same,inhibition,[4],-19.4%
same,inhibition,[5],2.35%
O=C1C(SCCO)=C(SCCO)C(=O)c2ccccc21,inhibition,[1],38.3% (active)
same,inhibition,[6],26.2%
same,inhibition,[7],76.3% (active)
same,inhibition,[8],74.8% (active)
same,inhibition,[9],46.1% (active)
Cc1ccc(C(C)C)c(OCc2ccc(C(=O)N/N=C/c3ccc(O)c(O)c3)cc2)c1,inhibition,[1],-9.52%
same,inhibition,[4],-11%
same,inhibition,[5],62.6% (active)
COc1ccc2c(c1)[nH]c1c(N3CCN(Cc4ccc5c(c4)OCO5)CC3)ncnc12,inhibition,[1],14.8%
same,inhibition,[7],50.2% (active)
same,inhibition,[8],53.7% (active)
O=C1C(Cl)=C(Nc2ccc3cn[nH]c3c2)C(=O)c2ccccc21,inhibition,[1],31.7% (active)
same,inhibition,[4],-24%
same,inhibition,[5],52.9% (active)
O=[N+]([O-])c1cccc(-c2nc(-c3cccs3)c(-c3cccs3)[nH]2)c1,inhibition,[1],13%
same,inhibition,[6],19.7%
same,inhibition,[7],55% (active)
same,inhibition,[8],42.7% (active)
same,inhibition,[9],-12.5%
Nc1ccc2oc(-c3cc(Br)ccc3Cl)nc2c1,inhibition,[1],9.02%
same,inhibition,[6],-34.3%
same,inhibition,[7],45.4% (active)
same,inhibition,[8],32.9%
same,inhibition,[9],-44.9%
COc1ccc(/C=C2\CN(Cc3ccccc3)C/C(=C\c3ccc(OC)c(O)c3)C2=O)cc1O,inhibition,[1],-5.14%
same,inhibition,[10],59.2% (active)
same,inhibition,[11],0.48%
same,inhibition,[3],12.4%
same,inhibition,[4],73.1% (active)
same,inhibition,[5],22.9%
COc1ccc2c(c1)OC(O)(C(F)(F)C(F)F)CC2=O (centres undefined),inhibition,[12],5.88%
COC(=O)N1C(=O)[C@](c2ccccc2)(C2CCCC2)N1C(=O)OC,inhibition,[1],86.9% (active)
same,inhibition,[4],-1.09%
same,inhibition,[5],-4.92%
COc1cc(OC)c2cc(C(=O)N/N=C/c3cccc(OC)c3O)[nH]c2c1,inhibition,[1],39.4% (active)
same,inhibition,[2],17.7%
same,inhibition,[3],6.13%
Cc1ccc(NC(=O)c2ccc(Nc3c([N+](=O)[O-])cc([N+](=O)[O-])cc3[N+](=O)[O-])cc2)cc1,inhibition,[1],30.6% (active)
same,inhibition,[10],7.5%
same,inhibition,[11],2.96%
same,inhibition,[4],50% (active)
same,inhibition,[5],27.1%
COc1cccc(-c2nc(NC(C)C)c3ccccc3n2)c1O,inhibition,[1],23.6%
same,inhibition,[6],21.2%
same,inhibition,[7],46.5% (active)
same,inhibition,[8],57% (active)
same,inhibition,[9],-1.3%
COc1ccccc1CCCNC(=O)C1CCC(=O)N(CCN2CCOCC2)C1 (centres undefined),inhibition,[12],5.53%
CCCc1nc2ccccc2c(=O)n1/N=C/c1ccc(O)c(O)c1,inhibition,[12],3.52%
Cc1[nH][nH]c(=O)c1C(c1ccc(-c2ccc(Cl)cc2)o1)c1c(C)[nH][nH]c1=O,inhibition,[12],22.6%
same,inhibition,[13],2.58%
O=C(c1[nH]ncc1-c1ccc(Cl)cc1)C1CO1 (centres undefined),inhibition,[12],79.6% (active)
same,inhibition,[14],57.3% (active)
same,inhibition,[15],7.58% (active)
same,inhibition,[16],34.3% (active)
C[n+]1ccccc1C1CCCC/C1=N\Nc1ccc([N+](=O)[O-])cc1[N+](=O)[O-] (centres undefined),inhibition,[12],6.21%
COC(=O)CCCC1=CC2=C(c3ccccc3)C(=O)C(C)(OC(=O)C3CCCC3)C(=O)C2=CN1c1ccc(OC)cc1 (centres undefined),inhibition,[12],16.9%
O=C(OCC(=O)N1CCCC1=O)c1cc(S(=O)(=O)N2CCOCC2)ccc1Cl,inhibition,[12],1.2%
O=C(Cc1cc(=O)[nH][nH]1)N/N=C/c1ccccc1[N+](=O)[O-],inhibition,[12],5.98%
O=C(c1cccnc1)N(c1cc2sc(=O)oc2c2ccccc12)S(=O)(=O)c1ccccc1,inhibition,[12],6.84%
same,inhibition,[17],3.36%
same,inhibition,[18],10.9%
same,inhibition,[19],17.6%
CC(=O)N(C1=C(Cl)C(=O)c2ccccc2C1=O)c1ccc(C(=O)O)cc1,inhibition,[12],77.8% (active)
same,inhibition,[17],164% (active)
same,inhibition,[18],14.1%
same,inhibition,[20],25.6% (active)
COc1ccc(C(C(=O)NC2CCCCC2)N(C(=O)CCl)c2ccccc2Cl)cc1 (centres undefined),inhibition,[12],45% (active)
CC1=CC(C)(C)Nc2ccc(OC(=O)CN3C(=O)C4CCCCC4C3=O)cc21 (centres undefined),inhibition,[12],1.06%
same,inhibition,[17],29.8% (active)
same,inhibition,[18],75% (active)
same,inhibition,[4],-22.9%
same,inhibition,[5],27.4%
C=CCNC(=O)c1ccccc1SCc1c(C)noc1C,inhibition,[12],3.92%
COc1ccc(-c2csc(Nc3ccc(O)cc3)n2)cc1,inhibition,[12],7.69%
CC(C)(C)OC(=O)c1c(N)n(CCCN2CCCC2=O)c2nc3ccccc3nc12,inhibition,[12],57.9% (active)
COCCN1C=C2C(=O)C(C)(OC(=O)C3CCCC3)C(=O)C=C2C=C1c1ccsc1 (centres undefined),inhibition,[12],7.54%
same,inhibition,[13],-1.24%
COc1ccc(S(=O)(=O)N2CCOCC2)cc1NC(=O)CSc1ncnc2ccccc12,inhibition,[12],15.2%
same,inhibition,[13],0.87%
CC(C)CC[n+]1ccn(C2=C([O-])c3ccccc3C(=O)/C2=N\S(=O)(=O)c2ccccc2)c1,inhibition,[12],68.2% (active)

# — PubChem BioAssay
